Reference: article PMC5540273 (PLoS ONE, 2017)
pKd: −log10 of the molar value.

System: CSNK2A2
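Also: kd values determined as follow-up on hits from a single-replicate KINOMEscan panel screen.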

SMILES | pKd
Nc1ncnc2[nH]c(-c3ccccc3)nc12 [AH5015] | 5.96
Clc1cc(Cl)cc(Nc2ccnc(Nc3cc(Cl)cc(Cl)c3)n2)c1 [GSK175726] | < 5.00
COc1ccccc1CNC(=O)c1cc(C(=O)c2ccccc2C)c[nH]1 [GSK364507] | 5.29
Cc1cccc(-c2nc(Nc3ccc4[nH]ncc4c3)c3ccccc3n2)n1 [GW857175] | 7.38
Fc1cc(Cl)ccc1Nc1ccnc2cc(-c3ccc(CN4CCCCC4)o3)ccc12 [GW560116] | < 5.00
COc1cc2ncnc(Nc3ccc4nc(-c5ccccc5)[nH]c4c3)c2cc1OC.Cl [GW282450] | < 5.00

System: DDR1

SMILES | pKd
Cc1cccc(-c2nc(-c3ccc(S(C)(=O)=O)cc3)sc2-c2ccnc(NCCc3ccccc3)c2)c1 | 6.64
COC(=O)c1c(-c2ccccc2)c2cc(OC)ccc2c(=O)n1Cc1ccccc1 | 6.55
Cl.O=C(Nc1cccc(-c2nn3ncccc3c2-c2ccnc(Nc3cccnc3)n2)c1)c1c(F)cccc1F [GSK312879] | 6.85
CC(=O)Nc1nc2cnc(Nc3cc(NC(=O)c4cccc(CCC#N)c4)ccc3C)nc2s1 | < 5.00
Cc1ccc(NC(=O)Nc2cc(C(C)(C)C)nn2-c2ccccc2)cc1 [GSK1014915] | 5.89
O=C(Nc1ccccc1)Nc1cccc(Oc2ccc3nccn3n2)c1 | 7.62
Cc1ccc(NC(=O)Nc2cccc(Cl)c2)cc1-c1ccc(C(=O)Nc2ccncc2)cc1 [GSK1398468] | 7.12
COC(=O)c1c(-c2ccccc2)c2cc(C(=O)O)ccc2c(=O)n1Cc1ccccc1 | 6.80
